These compounds were tested on CSK. Settings: concentration: 1 μM, replicates: in singlicate; n = 1.
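Note: KINOMEscan kinase panel screen.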

| SMILES | %Inh |
| --- | --- |
| CCCC(=O)Nc1n[nH]c2ncc(-c3cccc4ccccc34)cc12 [SB-642057] | 0% |
| Nc1nc(N)c2nc(-c3ccccc3)[nH]c2n1 [SKF-12778] | 0% |
| Cl.c1ccc(Cn2cnc3cc(Nc4ncnc5ccccc45)ccc32)cc1 [GW272142] | 64% |
| COc1cccc(-n2cnc3c(N)ncnc32)c1 [SKF-97416] | 8% |
| COC(=O)c1c(-c2ccccc2)c2cc(Br)ccc2c(=O)n1Cc1ccc(S(C)(=O)=O)cc1 | 0% |
| COc1cccc(C2=C(Nc3cccc(C(=O)O)c3)C(=O)NC2=O)c1 [SB-390770] | 0% |
| O=C1NC(=O)C(c2ccccc2)=C1Nc1cccc(O)c1 [SB-390534] | 0% |
| O=c1cc(N2CCOCC2)nc2n(Cc3ccc(F)c(Cl)c3)ccn12 [GSK2297099] | 13% |
| Cc1nnc(-c2ccc3ncn(-c4ccc(S(C)=O)cc4)c3c2)o1 (stereo not shown) | 0% |
| CCc1nc(-c2cccc(C)c2)c(-c2ccncc2)s1 | 0% |
| CCn1c(-c2ccoc2)nc2cnccc21 [SB-733887] | 0% |
| COc1cc2ncn(-c3cc(OCc4ccc(S(C)(=O)=O)cc4)c(C(N)=O)s3)c2cc1OC [GW869979] | 0% |
| COc1ccc(-c2coc3ccc(-c4nnc(SCc5cccc(C#N)c5)o4)cc23)cc1 | 20% |
| Fc1cccc(CSc2nnc(-c3ccc4c(c3)CCO4)o2)c1 | 0% |
| Cc1ccc(Oc2ccc(Nc3ncnc4cc[nH]c34)cc2C)cn1 | 20% |
| COc1ccc(-n2cnc3c(N)ncnc32)cc1 [SKF-97236] | 4% |
| COc1cc(Nc2nccc(N3CCC(NC(=O)C(C)c4ccc(Cl)cc4)C3)n2)cc(OC)c1OC (stereo not shown) [GSK1379757] | 0% |
| Cc1nn2c(=O)cc(N3CCOCC3)nc2n1Cc1cccc(Cl)c1Cl [GSK2342769] | 0% |
| COc1ccc(-c2cc3c(C)nc(N)nc3n([C@H]3CC[C@H](O)CC3)c2=O)cn1 | 0% |

| SMILES | %Inh |
| --- | --- |
| COc1cc2ncn(-c3cc(OCc4ccncc4)c(C(N)=O)s3)c2cc1OC [GSK336313] | 0% |
| COc1cc(Nc2nccc(N3CCC(NC(=O)C4COc5ccccc5O4)C3)n2)cc(OC)c1OC (stereo not shown) [GSK1379761] | 0% |
| Nc1ncnc2c1ncn2-c1cccc(F)c1 [SKF-97560] | 0% |
| CCC(=O)c1c(-c2ccccc2)c2cc(Cl)ccc2c(=O)n1Cc1cc(C(=O)NC2CC2)n(C)n1 | 0% |
| Nc1n[nH]c2ncc(-c3ccccc3)cc12 [SB-517081] | 0% |
| Cc1nc(N(C)[C@H]2CN(C(=O)CC#N)CC[C@H]2C)c2cc[nH]c2n1 | 0% |
| CC(C)(C)c1ccc(C(=O)Nc2cn3cc(-c4ccccc4)ccc3n2)cc1 | 0% |
| FC(F)(F)c1ccc(-c2ncn(CCCN3CCOCC3)c2-c2ccncc2)cc1 [SB-217780] | 18% |
| O=C(Nc1n[nH]c2nc(-c3ccccc3)c(Cl)cc12)C1CC1 [SB-734909] | 0% |
| COc1ccc(-c2cc3c(C)nc(N)nc3n([C@H]3CC[C@H](OCCO)CC3)c2=O)cn1 | 13% |
| Cc1ccc(-c2ccc3c(ccc4sc5c(c43)NC[C@@H](C)N=C5N(C)C)n2)cn1 | 0% |
| Nc1n[nH]c2nnc(-c3ccccc3)c(-c3ccccc3)c12 [GW554060] | 0% |
| CCC(=O)c1c(-c2ccccc2)c2cc(Cl)ccc2c(=O)n1Cc1ccc(C(=O)O)cc1 | 0% |
| CCS(=O)(=O)c1ccc(OC)c(Nc2ncc(-c3ccc(F)cc3)o2)c1.Cl [GW591947] | 0% |
| CCS(=O)c1ccc(-c2coc3ccc(-c4nnc(C)o4)cc23)cc1 (stereo not shown) | 19% |
| O=C(NCc1cccs1)c1cc(C(=O)c2c(Cl)cccc2Cl)c[nH]1 [GW823670] | 0% |
| COc1cccc(C2=C(N(C)c3ccccc3)C(=O)NC2=O)c1 [SB-334865] | 0% |
| OCCCNc1nccc(-c2c(-c3cccc(C(F)(F)F)c3)nn3cc(C(F)(F)F)ccc23)n1 [GW630813] | 0% |

— article PMC5540273 (PLoS ONE, 2017)
